This passage reports Inhibition results from ChEMBL document CHEMBL1157539, “Thousands of chemical starting points for antimalarial lead identification” (Nature, 2010).

The subject of the assay is HepG2. Briefly: GSK_TCMDC: Percent inhibition of human HepG2 cell line. Test compounds present at 10uM. The format is functional.
Regarding `C[C@H](Cc1ccc(CCc2ccc(C[C@@H](C)NC[C@H](O)c3cccc(Cl)c3)cc2)cc1)NC[C@H](O)c1cccc(Cl)c1.Cl`, the Inhibition (as a rule, the percentage by which the read-out fell short of the control) is given as 100%.

The compound `Cl.c1ccc(CC2=NCCN2)cc1` [TOLAZOLINE HYDROCHLORIDE] returned an Inhibition of 3%.

For the compound `N#Cc1ccc(-n2cc(C(=O)Nc3ccc4c(c3)CCN(C3CCC3)CC4)c(C(F)(F)F)n2)cc1.O=C(O)C(F)(F)F`, the Inhibition stood at 37%.

`CNC(=O)c1ccccc1Nc1nc(Nc2ccc(CCN3CCN(C)CC3)cc2)ncc1Cl.Cl`: the Inhibition amounted to 76%.

Compound `CCN(CC)CCN(Cc1ccc(-c2ccc(C(F)(F)F)cc2)cc1)C(=O)Cn1c(CCc2c(F)cc(F)cc2F)nc(=O)c2ccccc21.O=C(O)C(O)C(O)C(=O)O` registered an Inhibition of 39%.

In the case of `O=C(Nc1cccc(CN2CCCN(Cc3ccsc3)CC2)c1)c1ccc(-c2ccccc2)cc1.O=C(O)C(F)(F)F`, the Inhibition turned out to be 30%.

As to `COc1ccc(-c2cc3ncnc(N4CCN(CCN5CCCC5)CC4)c3s2)cc1`, the Inhibition came to 22%.

Consider `Cc1ccccc1C1CCN(C2CCC(NC(=O)c3cc(-c4ccc(Cl)cc4)cs3)CC2)CC1` (stereo unspecified), for which the Inhibition came to 99%.

With `CNC(=O)CC(=O)NCCc1ccc(Cl)cc1`, the Inhibition is 0%.

With `CCC(C)NCc1c(O)ccc2c(CNC(C)CC)c(O)ccc12.Cl` (stereo unspecified), the Inhibition amounted to 14%.

In turn, `Cc1cc(N[C@@H](CC(C)C)C(=O)Nc2ccccc2)nc(NCC2CCCCC2)n1.O=C(O)C(F)(F)F` gave an Inhibition of 8%.

The compound `CCn1c(C=Cc2cc(Br)ccc2O)nc2ccccc2c1=O` showed an Inhibition of 6%.

Compound `O=C(Nc1ccc(Cl)cc1)Nc1cccc(-c2cccc(-c3nc4cc(C(F)(F)F)ccc4[nH]3)c2)c1` gave an Inhibition of 87%.

Take `CCCc1ccccc1Nc1nc(C)cc(N(CC)CCCN2CCCCC2)n1.O=C(O)C(F)(F)F`: the Inhibition amounted to 27%.

For the compound `COc1cc(NC(=O)Nc2ccnc3ccccc23)cc(OC)c1.Cl`, the Inhibition is 11%.

In turn, `Cc1cc(N2CCCC2)nc(Nc2ccc(NC(=O)C(C)Oc3ccccc3)cc2)n1` (stereo unspecified) registered an Inhibition of 42%.

The compound `COc1ccc(CCN(C)CCCN2CCC(NC(=O)c3cccc4c(=O)c5ccccc5[nH]c34)CC2)cc1OC.O=C(O)C(=O)O` showed an Inhibition of 19%.

Take `CCOC(=O)C1=C(C)NC2=C(C(=O)CC(C)(C)C2)C1c1ccc(Cl)cc1` (stereo unspecified): the Inhibition was determined as 4%.

Compound `Cc1ccc(Nc2nc(C)cc(NC3CC3)n2)cc1` had an Inhibition of 0%.

As to `O=C(Nc1ccc(-c2cccc(-c3nc4ccccc4[nH]3)c2)cc1)Nc1ccc2c(c1)OCO2`, the Inhibition is recorded as 55%.

For `CC(=O)c1ccc(NC(=O)Nc2ccc3nccc(N4CCN(C)CC4)c3c2)cc1`, the Inhibition was found to be 2%.

For the compound `CC(C)(C)c1ccc(CN2CCC(CNC(=O)c3cc(-c4ccccc4F)cs3)C2)cc1.O=C(O)C(F)(F)F` (stereo unspecified), the Inhibition is reported as 46%.

In turn, `COc1cccc(CN2CCN(C(c3ccccc3)c3ccccc3)CC2)c1O.O=C(O)C(=O)O` yielded an Inhibition of 6%.

As to `Clc1ccc(CNc2nc(NCCc3c[nH]cn3)nc(Nc3ccc4c(c3)OCO4)n2)cc1`, the Inhibition is 8%.

`CC(C)(C)OC(=O)N(Cc1cc(-n2nnnc2C(F)(F)F)ccc1O)[C@H]1CCCN(C(=O)OC(C)(C)C)[C@H]1c1ccccc1` registered an Inhibition of 14%.

The compound `O=C(NC1CCCc2ccccc21)[C@@H]1CCCN1C(=O)c1ccc(O)c(-c2cccc([N+](=O)[O-])c2)c1` (stereo partly specified) displayed an Inhibition of 0%.
